PubChem BioAssay AID504444 (National Center for Advancing Translational Sciences (NCATS), 2011)
Screen size: about 360,000 compounds; about 7,500 (2.1%) were called active. Not shown: some 20% with an inconclusive outcome. For the sample, actives were picked, then their nearest neighbours and some compounds at random. A number with no mark means an inactive call. Calls come from the whole dose curve; as a rule, active = well fitted inhibition curve with a large enough effect; inconclusive = small, poorly fitted or top-dose-only effect, or effect the other way; inactive = flat fitted curve, though single readings scatter.

Experiment: Nrf2 qHTS screen for inhibitors; note: nearly all actives have a fitted effect of over 60% in size
Details: A549 ARE-Fluc reporter, luciferase luminescence, 18-24 h; series mostly up to 46 µM; activity change, negative = inhibition: at the top concentration
How it was run: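 Reporter: ARE-Fluc in A549. Exposure: 18-24 h, 37 °C, 5% CO2, 5% FBS OPTI-MEM. Readouts: fluorescent cytotoxicity (CellTiter-Fluor), then luminescent Nrf2 signal after BugLite.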
% is set by controls: 0 for no effect and ±100 for the full control effect; potency is the fitted concentration of half-maximal effect.

| SMILES | activity change, negative = inhibition | Potency |
| --- | --- | --- |
| CC(=O)c1ccc(N2CCN(C(=O)c3ccc(Cl)c(S(=O)(=O)NC4CC4)c3)CC2)c(F)c1 | -4.28% | – |
| COc1ccccc1-c1cc2nc(C)c(CCC(=O)NC3CCCCC3)c(C)n2n1 | -10.5% | – |
| Cn1nccc1C(=O)NC1CCCc2c1cnn2-c1ccc(F)cc1F (centres undefined) | – | 0.184 µM (active) |
| Cc1ccc(CN2CCC(CNC(=O)c3cnn(-c4ccc(C)cc4)c3C3CCN(C(=O)OC(C)(C)C)CC3)CC2)cc1 | -41.9% | – |
| Cc1ccc2oc3c(c(=O)c2c1)C(c1ccc(O)cc1)N(Cc1ccc2c(c1)OCO2)C3=O (centres undefined) | -8.81% | – |
| CSCc1nnc(NC(=O)c2ccc(S(=O)(=O)N3CCCCC3C)cc2)o1 (centres undefined) | – | 20.6 µM (active) |
| Cc1ccccc1NC(=O)CSC(=O)c1ccccc1 | 18.1% | – |
| CC(C)(C)OC(=O)C[C@@H]1C/C=C\C[C@H](CC(=O)N[C@@H](CO)Cc2ccccc2)C(=O)N[C@H](Cc2ccccc2)COC1=O | 1.6% | – |
| COc1cc(OC)cc(-c2c(C#Cc3ccsc3)c3cc(-c4ccc(OC)cc4F)ccc3n2C)c1 | -9.99% | – |
| COc1ccc(CCNc2nc(-c3ccc(F)cc3)cc(C(F)(F)F)n2)cc1OC | 8.32% [at 9.27 µM] | – |
| CC(=O)OCC1(O)CC23CCC4c5ccoc5CCC4(C)C2CCC1C3 (centres undefined) | -16.8% | – |
| CN(C(=O)c1cccc(NC(=O)Cc2cccc(NC(=O)C3CCCN(C(=O)C4CC4)C3)c2)c1)C1CCC1 (centres undefined) | -3.67% | – |
| CC[C@]12c3[nH]c4ccc(Cl)cc4c3CCN1C(=O)[C@@H](CC(=O)NCCN1CCOCC1)C[C@@H]2C(=O)N1CCN(C(=O)C2CC2)CC1 | 14.3% | – |
| CC(C)(C)OC(=O)C[C@@H]1C/C=C\C[C@@H](CC(=O)N[C@H](CO)Cc2ccccc2)C(=O)NC[C@@H](c2ccccc2)OC1=O | 8.52% | – |
| Cc1cccc(C)c1NC(=S)N1CCCCCC1 | 7.37% | – |
| CCc1ccc(-n2c(SCc3cc(=O)n4cc(Br)ccc4n3)nc3[nH]ncc3c2=O)cc1 | – | 16.4 µM (active) |
| CCCCCCCCNS(=O)(=O)CCNC1CCCCC1 | 17.5% | – |
| COc1ccc(C2Nc3ccccc3C(=O)N2Cc2ccc(CNC(=O)CO)cc2)cc1COc1ccc(NC(C)=O)cc1 (centres undefined) | -24.4% | – |
| CCOc1ccc(C2C(C(=O)Nc3ccc(Cl)cc3)=C(C)Nc3nc(C(F)(F)F)nn32)cc1 (centres undefined) | -26.6% | – |
| CC(C)(C)c1cc(C(=O)N/N=C/c2ccc([N+](=O)[O-])s2)n[nH]1 | – | 20.6 µM (active) |
| CCN(CC)S(=O)(=O)c1ccc(N(C)CCc2ccc(OC)c(OC)c2)nc1 | -2.74% | – |
| CCN(CC)C(=O)c1sc(NC(=O)c2ccco2)c(C#N)c1C | 2.27% | – |
| Cc1cccc(C(=O)OCC(=O)Nc2sc3c(c2C#N)CCC3)c1 | 1.47% | – |
| CNC(=O)c1ccsc1NC(=O)c1ccc(S(=O)(=O)N2CCc3ccccc32)cc1 | – | 16.4 µM (active) |

| SMILES | activity change, negative = inhibition | Potency |
| --- | --- | --- |
| CC1Cc2nc(SCC(=O)Nc3ccccc3F)n(C)c(=O)c2S1 (centres undefined) | -23.4% | – |
| CCn1nnc2cc(C(=O)Nc3ccc(C(=O)OC(C)C)cc3)ccc21 | -0.376% | – |
| Cc1nc2c(-c3ccccc3)c(C)[nH]n2c(=O)c1Cl | – | 20.6 µM (active) |
| Cc1cccc2nc(-c3ccc(Cl)s3)c(Nc3ccc4c(c3)OCCO4)n12 | -12.5% | – |
| CCCCn1c(SCC(=O)N2CCCC2=O)nc2cc(S(N)(=O)=O)ccc21 | 10.2% | – |
| Nc1c(C(=O)NCc2ccccc2)sc2nc3c(cc12)C(=O)CCC3 | 9.66% | – |
| COc1ccc(C(=O)NC2CC(C)(C)Cc3c2cnn3-c2ccccc2C)o1 (centres undefined) | 13.2% | – |
| CC1(C)C(=O)CCC2(C)C1=CCC1C2C(=O)CC2(C)C1CCC2(O)C(=O)CO (centres undefined) | 5.06% | – |
| Cc1ccc(Cl)cc1NC(=O)c1ccccn1 | 25.8% | – |
| CCc1nnc(NC(=O)C2CCCN2S(=O)(=O)c2ccccc2)s1 (centres undefined) | -12.7% | – |
| Cc1ccccc1-n1c(=O)c2ccccc2n(Cc2ccc(F)cc2)c1=O | 5.14% | – |
| Cc1ccccc1NC(=O)Cn1c(=O)n(CCc2ccccc2)c(=O)c2ccccc21 | -2.38% | – |
| O=C1CCCC2=C1[C@@]1(CCC(c3ccccc3)C1)N=C(Nc1nc3ccccc3o1)N2 (some centres undefined) | -25.3% | – |
| COc1cccc(/C=N/Nc2cc(C)nc(-c3ccccc3O)n2)c1O | – | 14.6 µM (active) |
| Cn1c(=O)c2c(nc(NCCc3ccccc3)n2Cc2ccccc2Br)n(C)c1=O | -3.57% | – |
| COc1ccc(Cn2c(C(=O)O)c(CNCc3cccc(OC)c3)c3ccc(C)cc32)cc1 | -21.6% | – |
| CC1=C(C(=O)NC2CC(C)(C)Cc3c2cnn3-c2ccc(C)cc2)OCCO1 (centres undefined) | -24% | – |
| CC(=O)Nc1ccc(NC(=O)C2CCCN(S(=O)(=O)c3ccc4c(c3)CCCC(=O)N4)C2)cc1 (centres undefined) | 29.4% | – |
| Cc1sc2ncn(CC(=O)NCCCC(=O)N3CCN(c4ccccc4F)CC3)c(=O)c2c1C | 3.37% | – |
| CC(C)N(C(=O)CSc1nc(COc2ccccc2)nc2ccccc12)C(C)C | -10.9% | – |
| CCOc1ccc(C(=O)/C=C/c2cn(CC(O)CN3CCCCCC3)c3ccccc23)cc1 (centres undefined) | 22.8% | – |
| Cc1nn(-c2ccccc2)c(C)c1NC(=O)COC(=O)c1cc(Cl)ccc1O | -12.6% | – |
| Cc1ccc(S(=O)(=O)N2C[C@@H]3CCCC[C@@H]3[C@@H](C)[C@H]2c2cn(Cc3ccccc3)c3ccc(F)cc23)cc1 | – | 2.91 µM (active) |
| COc1cc(NS(=O)(=O)c2ccc(NC(C)=O)cc2)cc(OC)c1 | – | 5.8 µM (active) |

| SMILES | activity change, negative = inhibition | Potency |
| --- | --- | --- |
| CCCCCCC1(C)NC(c2ccc3c(c2)OCO3)=CC(c2ccccc2O)N1 (centres undefined) | 2.14% | – |
| CCOc1ccccc1NC(=O)COc1ccc(S(=O)(=O)N2CCCC2)cc1 | 8.32% | – |
| O=C(NCc1ccccc1CN1CCCC1)C1CCN(S(=O)(=O)c2ccc(Cl)cc2)CC1 | 13.4% | – |
| CCOc1ccc(S(=O)(=O)Nc2ccc3oc4c(c3c2)CC(C)CC4)cc1 (centres undefined) | -27.3% | – |
| O=C(CCCn1c(SCC(=O)c2ccc(F)cc2)nc2ccccc2c1=O)NCc1ccco1 | – | 25.9 µM (active) |
| COc1ccc(CCn2cc3c(c2-c2ccc(Br)cc2)c(=O)n(C)c(=O)n3C)cc1OC | -14.1% | – |
| O=C(NC1CCCC1)C(=O)c1c[nH]c2ccccc12 | 19.9% | – |
| NS(=O)(=O)c1ccc(CCNc2nc(C(F)(F)F)nc3ccccc23)cc1 | – | 23.1 µM (active) |
| CN1CCOC1c1ccc(C2OCCN2C)cc1 (centres undefined) | 0.88% | – |
| CCN(CC)C(=O)[C@H]1CC(CC(=O)NCc2ccco2)C(=O)N2CCc3c([nH]c4ccccc34)[C@]12C (some centres undefined) | -4.63% | – |
| Cc1n[nH]c(C)c1S(=O)(=O)N1CCCC(C(=O)NCC2COc3ccccc3O2)C1 (centres undefined) | -12.5% | – |
| Cc1ccccc1-c1cc(C(=O)NCC2CC2)n(CC2CC(c3cccnc3)=NO2)n1 (centres undefined) | -9.82% | – |
| COC(=O)[C@@]1(C)[C@H]2C(=O)N(Cc3ccccc3)C(=O)[C@H]2[C@H]2CN=C(SCC3CC3)N21 | 14.1% | – |
| Cc1ccc(CSc2nc3[nH]ncc3c(=O)[nH]2)cc1 | 2.03% | – |
| CCCOC(=O)c1[nH]c2c(c1C)C(=O)CC(c1cc(OC)c(OC)c(OC)c1)C2 (centres undefined) | – | 16.4 µM (active) |
| COCCCNC(=O)/C=C/c1ccc(OCc2c(F)cccc2Cl)cc1 | -21% | – |
| CCOc1ccccc1N(CC)C(=O)c1cc2ccc3cccnc3c2[nH]1 | -16.9% | – |
| CC(C)c1ccc(-c2noc(C3CCCN(S(C)(=O)=O)C3)n2)cc1 (centres undefined) | 0.129% | – |
| CCOc1ccc(NC(=O)c2c(NC(=O)Cc3ccccc3)sc3c2CCCCC3)cc1 | -17.2% | – |
| CCCCNC(=O)C(C)N(CCN(C)C)C(=O)CCCN1C(=O)NC(c2ccc(Cl)cc2)C(C(=O)OCc2ccccc2)=C1C (centres undefined) | 6.22% | – |
| Cc1nn(-c2ccccc2)c(C)c1NC(=O)COc1ccc(Cl)cc1Cl | – | 16.4 µM (active) |
| Cc1ccc(Cn2c(C)c3cnn(CC(=O)NCCN4CCOCC4)c(=O)c3c2C)cc1 | -21.8% | – |
| CSC(=S)N/N=C/c1c[nH]c2ccccc12 | 3.83% | – |
| C=CCNC(=O)c1ccc2nc(-c3ccco3)c(-c3ccco3)nc2c1 | -0.251% | – |

| SMILES | activity change, negative = inhibition | Potency |
| --- | --- | --- |
| COc1cccc(CC(=NO)c2cccc(OC)c2)c1 | 5.27% | – |
| O=C1C=C(c2cccc(Cl)c2)C[C@@H](c2ccc(F)cc2)C1 | -1.21% | – |
| CC(C)(C)S(=O)(=O)N1Cc2cc(CO)cc(CCO)c2[C@H]1CCO | 3.32% | – |
| CCn1c2ccccc2c2cc(CN3CCN(Cc4cccc(Cl)c4)CC3)ccc21 | 1.46% | – |
| CCCCNc1nc2c(c(=O)[nH]c(=O)n2C)n1CCOc1ccccc1 | -19.7% | – |
| CCOC(=O)c1cnc(-n2nc(C)cc2C)nc1NNc1cc(C)nc(-c2ccccc2)n1 | – | 4.11 µM (active) |
| Cc1cccc(N2C(=O)c3ccc(C(=O)Nc4cccc(C(=O)O)c4)cc3C2=O)c1 | 6.82% | – |
| C=CCC[C@@H](Cc1ccc(F)cc1)C(=O)OC[C@H](Cc1c[nH]c2ccccc12)NC(=O)[C@@H](CC=C)CC(=O)N(CCO)Cc1ccccc1 | – | 20.6 µM (active) |
| COc1cc(OC)c(NC(=O)Cc2ccc(-n3c(C)nc4cccnc43)cc2)cc1Cl | -17.2% | – |
| CC[C@]12c3[nH]c4ccc(Cl)cc4c3CCN1C(=O)[C@@H](CC(=O)NCCCOC)C[C@@H]2C(=O)N1CCN(C(=O)c2ccco2)CC1 | 3.05% | – |
| Oc1ccc(-c2nc3ccccc3nc2-c2ccc(O)cc2O)c(O)c1 | 2.55% | – |
| COc1ccc(C(=O)NCCc2ccc(S(N)(=O)=O)cc2)cc1OC | 22.1% | – |
| CCCCC[C@@H]1C=C(C(=O)O)[C@H](c2ccc(C#N)cc2)N1S(=O)(=O)c1ccc(C)cc1 | -19.7% | – |
| COc1ccc2[nH]c3nc(SCC(=O)NC4CC4)nnc3c2c1 | 0.184% | – |
| COc1ccc(C(=O)COC(=O)c2ccc([N+](=O)[O-])s2)cc1OC | 10.6% | – |
| CN(C)Cc1cn(-c2ccccc2)nc1-c1ccccc1 | -3.78% | – |
| COC(=O)c1cccc(N2C(=O)C3C4C=CC(CC4)C3C2=O)c1 (centres undefined) | 0.177% | – |
| COc1ccccc1-c1cc2nc(C)c(CCC(=O)O)c(C)n2n1 | – | 3.66 µM (active) |
| O=C(CN1C(=O)c2ccccc2S1(=O)=O)NC1CCCCC1 | 3.92% | – |
| O=C(Nc1ncc([N+](=O)[O-])s1)C1COc2ccccc2O1 (centres undefined) | – | 14.6 µM (active) |
| Cc1cccc(CSc2nnc(Cn3c(=O)sc4ccccc43)n2C)c1 | -17.1% | – |
| COc1ccccc1N1CCN(C(=O)CN(Cc2ccc(Cl)cc2)S(C)(=O)=O)CC1 | – | 23.1 µM (active) |
